Source: paper PMC5700166

target: T1, GST-Co-NF-kB (Capsaspora owczarzaki, UniProt F1ARL5 200-546); test: protein-binding microarray (PBM); PBM: ~300 nM protein, 6 mM HEPES pH 7.8, 80 mM KCl, 0.5 mM EDTA, 0.5 mM EGTA, 6% glycerol, 35 ng/ul poly-dIdC, 1% milk, 1 h, room temperature; Ap Aiptasia and Nv Nematostella (sea anemones) / Co Capsaspora / Aq Amphimedon (sponge) / Dm Drosophila / Hu human; RHD is the Rel homology domain; high values mean tight binding; conditions: dsDNA, one strand shown
T1 sequence: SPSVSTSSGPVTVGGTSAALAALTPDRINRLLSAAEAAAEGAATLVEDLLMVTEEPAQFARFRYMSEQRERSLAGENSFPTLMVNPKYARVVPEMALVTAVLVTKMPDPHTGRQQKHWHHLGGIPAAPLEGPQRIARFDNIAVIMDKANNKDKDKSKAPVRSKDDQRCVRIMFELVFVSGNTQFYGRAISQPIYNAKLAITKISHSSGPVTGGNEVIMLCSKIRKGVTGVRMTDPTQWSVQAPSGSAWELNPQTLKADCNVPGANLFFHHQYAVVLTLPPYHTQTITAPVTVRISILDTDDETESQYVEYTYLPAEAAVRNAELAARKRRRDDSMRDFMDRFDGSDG

Row | Sequence | binding signal
1 | CCGATTAACATCAGGCCGTCCCCTGATGTTAATCGGGTCTTGATTCGCTTGACGCTGCTG | 1.48 z-score
2 | CCGATTAACATCAAGGGAGTACCTGATGTTAATCGGGTCTTGATTCGCTTGACGCTGCTG | 1.52 z-score
3 | CCGATTAACATCAAAAATCCCGATGATGTTAATCGGGTCTTGATTCGCTTGACGCTGCTG | 1.91 z-score
4 | CCGATTAACATCAGGGAATGACCTGATGTTAATCGGGTCTTGATTCGCTTGACGCTGCTG | 1.03 z-score
5 | CCGATTAACATCAGGGGAGGTACTGATGTTAATCGGGTCTTGATTCGCTTGACGCTGCTG | 3.96 z-score
6 | CCGATTAACATCAAATAAATCCCTGATGTTAATCGGGTCTTGATTCGCTTGACGCTGCTG | 1.92 z-score
7 | CCGATTAACATCAAAATAATCCCTGATGTTAATCGGGTCTTGATTCGCTTGACGCTGCTG | 2.45 z-score
8 | CCGATTAACATCAGGGAAACCCATGATGTTAATCGGGTCTTGATTCGCTTGACGCTGCTG | 2.54 z-score
9 | CCGATTAACATCAGAATTCCCACTGATGTTAATCGGGTCTTGATTCGCTTGACGCTGCTG | 2.92 z-score
10 | CCGATTAACATCAGGATCTTCCCTGATGTTAATCGGGTCTTGATTCGCTTGACGCTGCTG | 1.18 z-score
11 | CCGATTAACATCAGGGGAGCCCCTGATGTTAATCGGGTCTTGATTCGCTTGACGCTGCTG | 3.64 z-score
12 | CCGATTAACATCACGTAAACCCCTGATGTTAATCGGGTCTTGATTCGCTTGACGCTGCTG | 1.08 z-score
13 | CCGATTAACATCAGGATTGCCCCTGATGTTAATCGGGTCTTGATTCGCTTGACGCTGCTG | 1.5 z-score
14 | CCGATTAACATCAGATTCTCCCCTGATGTTAATCGGGTCTTGATTCGCTTGACGCTGCTG | 6.76 z-score
15 | CCGATTAACATCAGGAAACACCCTGATGTTAATCGGGTCTTGATTCGCTTGACGCTGCTG | 1.1 z-score
16 | CCGATTAACATCAGGACTACCCCTGATGTTAATCGGGTCTTGATTCGCTTGACGCTGCTG | 1.83 z-score
17 | CCGATTAACATCAGGCTTTTCCCTGATGTTAATCGGGTCTTGATTCGCTTGACGCTGCTG | 2.51 z-score
18 | CCGATTAACATCAAAGAAGCCCCTGATGTTAATCGGGTCTTGATTCGCTTGACGCTGCTG | 1.52 z-score
19 | CCGATTAACATCATCCCCGTGTCTGATGTTAATCGGGTCTTGATTCGCTTGACGCTGCTG | 4.49 z-score

Row | Sequence | binding signal
20 | CCGATTAACATCAGGGTGTTTTATGATGTTAATCGGGTCTTGATTCGCTTGACGCTGCTG | 1.55 z-score
21 | CCGATTAACATCAAACAATTCCCTGATGTTAATCGGGTCTTGATTCGCTTGACGCTGCTG | 3.45 z-score
22 | CCGATTAACATCAGGAACTACCCTGATGTTAATCGGGTCTTGATTCGCTTGACGCTGCTG | 1.33 z-score
23 | CCGATTAACATCAGGGGGTTAGATGATGTTAATCGGGTCTTGATTCGCTTGACGCTGCTG | 1.94 z-score
24 | CCGATTAACATCAGGGAACCCCATGATGTTAATCGGGTCTTGATTCGCTTGACGCTGCTG | 1.54 z-score
25 | CCGATTAACATCAAGTTTTCCCATGATGTTAATCGGGTCTTGATTCGCTTGACGCTGCTG | 4.78 z-score
26 | CCGATTAACATCAGGGAATCCTATGATGTTAATCGGGTCTTGATTCGCTTGACGCTGCTG | 2.52 z-score
27 | CCGATTAACATCAAGTACTTCCCTGATGTTAATCGGGTCTTGATTCGCTTGACGCTGCTG | 2.13 z-score
28 | CCGATTAACATCAAAAAGTTCCCTGATGTTAATCGGGTCTTGATTCGCTTGACGCTGCTG | 4.37 z-score
29 | CCGATTAACATCAGGGAATTATATGATGTTAATCGGGTCTTGATTCGCTTGACGCTGCTG | 4.16 z-score
30 | CCGATTAACATCACGTCCCCCCCTGATGTTAATCGGGTCTTGATTCGCTTGACGCTGCTG | 5.34 z-score
31 | CCGATTAACATCACATTCTCCCCTGATGTTAATCGGGTCTTGATTCGCTTGACGCTGCTG | 6.71 z-score
32 | CCGATTAACATCACGTGTTTCCCTGATGTTAATCGGGTCTTGATTCGCTTGACGCTGCTG | 3 z-score
33 | CCGATTAACATCAAGGGATTCCCTGATGTTAATCGGGTCTTGATTCGCTTGACGCTGCTG | 2.7 z-score
34 | CCGATTAACATCAGGGAGATACCTGATGTTAATCGGGTCTTGATTCGCTTGACGCTGCTG | 1.64 z-score
35 | CCGATTAACATCAAGCACCCCCTTGATGTTAATCGGGTCTTGATTCGCTTGACGCTGCTG | 1.76 z-score
36 | CCGATTAACATCAGATGTCCCCCTGATGTTAATCGGGTCTTGATTCGCTTGACGCTGCTG | 5.82 z-score
37 | CCGATTAACATCACACCCCCCCCTGATGTTAATCGGGTCTTGATTCGCTTGACGCTGCTG | 5.16 z-score
